# PLK1 PBD inh: inhibitors of human PLK1 polo-box domain binding; Potency, µM, for the others: max response, negative = inhibition, usual class: inhibitors; 2.8% of 360,000 active; Plk1 PBD binding of FITC phosphopeptide, fluorescence polarization; P53350; note: series mostly up to about 57 µM; nearly all actives have a fitted effect of over 65% in size
# VDR inh: vitamin D3 receptor (human) inhibition | P11473 | VDR-SRC2-3 peptide fluorescence polarization, 2 h | Potency, µM, without a hit: max response, negative = inhibition, actives largely listed as inhibitors | 0.93% of 400,000 active | AID 504847
# Target sequence (P11473 whole entry, looked up): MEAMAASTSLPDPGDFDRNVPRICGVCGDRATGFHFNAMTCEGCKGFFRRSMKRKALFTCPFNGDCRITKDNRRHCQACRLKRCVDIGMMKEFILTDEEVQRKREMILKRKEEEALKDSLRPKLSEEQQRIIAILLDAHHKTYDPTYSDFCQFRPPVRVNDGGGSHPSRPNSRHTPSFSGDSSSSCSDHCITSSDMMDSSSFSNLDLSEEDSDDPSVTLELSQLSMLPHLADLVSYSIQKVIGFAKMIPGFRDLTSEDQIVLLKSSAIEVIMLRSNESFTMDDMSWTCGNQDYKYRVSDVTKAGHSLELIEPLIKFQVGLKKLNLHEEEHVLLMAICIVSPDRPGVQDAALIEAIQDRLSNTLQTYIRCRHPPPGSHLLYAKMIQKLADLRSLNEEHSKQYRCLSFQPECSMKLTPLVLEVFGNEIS
#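 Measured by FP: displacement of SRC2-3 coactivator peptide from VDR by library compounds, following a two-hour ambient incubation.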
# Sfp PPTase inh: Sfp phosphopantetheinyl transferase inhibition; AID 1490; Potency, µM, for inactives: largest response in the series, negative = inhibition, usual class: inhibitors; Biochemical Sfp PPTase activity, qHTS; 3.5% of 310,000 active;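 note: the enzyme is Sfp with the accession as filed and its product quenches rhodamine fluorescence; 0% = enzyme reaction without inhibitor and -100% = no enzyme wells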
#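 Reaction rates are the 30-min fluorescence difference (ex 525, em 598 nm) in wells containing 15 nM Sfp, 5 uM rhodamine-CoA and 12.5 uM BHQ-2-YbbR at pH 7.6 with 10 mM MgCl2.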
# ALOX12 inh: inhibitors of human 12S-lipoxygenase ALOX12. purified 12hLO, xylenol orange hydroperoxide absorbance. Potency, µM (highest dose often 108 µM), for inactives: at the top dose activity change, negative = inhibition, most hits filed as inhibitors. 1.1% of 580,000 active. AID 1671190
#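 Hydroperoxide product was detected by ferrous iron/xylenol orange as the 573 to 405 nm absorbance ratio. Arachidonic acid at 40 uM (final) was turned over for 30 min at room temperature by 150 nM human 12hLO, pH 7.0 Hepes buffer, after 15 min compound preincubation.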
# TbPYK confirm: confirmation of Trypanosoma brucei pyruvate kinase inhibitors | 67% of 890 active | recombinant TbPYK, Kinase-Glo ATP luminescence | AID 720569 | shares compounds with PLK1 PBD inh | Potency, µM (top dose mostly 76.9 µM), for inactives: top-dose activity change, negative = inhibition, most hits filed as inhibitors; note: nearly all actives have a fitted effect of over 70% in size
# TbPYK orthogonal: orthogonal confirmation of Trypanosoma brucei pyruvate kinase inhibitors. shares compounds with PLK1 PBD inh. recombinant TbPYK, ADP-Glo luminescence, 60 min. Potency, µM (series often up to 76.9 µM), for the others: top-dose activity change, negative = inhibition, hits mostly inhibitors. 62% of 890 active; note: nearly all actives have a fitted effect of over 75% in size
# Active calls of the source: *; ? = inconclusive; . = not tested or not shown; [ ] = dose if it differs, or a comment. A selection: hits, their analogues and other compounds. The true share with any hit is near 4.2%. Calls come from the whole dose curve; as a rule, active = well fitted curve in the direction sought with a large enough effect; inconclusive = small, poorly fitted or top-dose-only effect, or another doubt; inactive = no such curve, though single readings can be large; an effect the other way counts as inactive or inconclusive. Unless noted, % is set by controls: 0 for no effect and ±100 for the full control effect; potency is the fitted concentration of half-maximal effect.
SMILES,PLK1 PBD inh,VDR inh,Sfp PPTase inh,ALOX12 inh,TbPYK confirm,TbPYK orthogonal
COc1ccccc1NC(=O)C1=C(C)Nc2nnnn2C1c1cc(Br)c(O)c(OC)c1 (stereo not given),.,-6%,.,?,.,.
NS(=O)(=O)c1ccc(NC(=S)N2CCN(c3ccccc3Cl)CC2)cc1,-7%,-18%,25%,13%,.,.
Cc1ccc2nc(-c3ccccn3)c(N)n2c1,-1%,.,.,10%,28µM*,11%
NC(=S)N/N=C/c1coc2ccc(Br)cc2c1=O,-6%,-22%,3%,95%,.,.
CCOC(=O)C1(CCCc2ccccc2)CCN(C(=O)c2ocnc2C)CC1,-3%,0%,3%,5%,.,.
COc1ccc(N2CSC3=C(C#N)C(c4cccc(OC)c4OC)CC(=O)N3C2)cc1 (stereo not given),7.5µM*,20µM*,3.5µM*,11µM*,1.6µM*,1.4µM*
COc1ccc(CCNC(=O)/C=C/c2ccco2)cc1,0%,89µM*,-61%,0%,?,?
S=C1SCN(Cc2ccccc2)CN1Cc1ccco1,12µM*,.,.,35µM*,?,?
Oc1ccc(N2CCN(C(c3cccs3)c3nnnn3CCc3ccccc3)CC2)cc1 (stereo not given),-5%,1%,50µM*,?,4.5µM*,22µM*
COc1cc2c(cc1OC)C(=O)C(Br)CC2 (stereo not given),0.95µM*,.,.,.,10µM*,5.6µM*
O=C1CC/C=C\C[C@@H](CC(=O)N(CCO)Cc2ccccc2)C(=O)N2CCC[C@H]2CO1,2%,10%,.,-2%,.,.
CCN1C(=O)[C@H]2[C@@H](c3ccc(-c4ccc(Cl)c(Cl)c4)c(OC)c3)N[C@@](C)(C(=O)OC)[C@H]2C1=O,-15%,-3%,.,?,.,.
CC(C)(C)C1=Nn2c(nnc2-c2n[nH]c3c2CCC3)SC1,24µM*,?,25µM*,?,10µM*,10µM*
O=C(N[C@@H]1CN(Cc2cc(F)cc(F)c2)C[C@H]1CO)c1ccccc1,.,.,.,9%,.,.
O=C(CC[C@@H]1CNC(=O)[C@@H]2C[C@H](NCc3ccccn3)CN12)NCc1ccccc1,.,.,.,244%[176 µM],.,.
C[C@@H]1CCCCO[C@H](CN(C)C(=O)C2CCCCC2)[C@@H](C)CN([C@H](C)CO)C(=O)c2cc(N(C)C)ccc2O1,?,.,.,-30%,28µM*,?
CC1(C)Cc2c(C#N)c(N)sc(=S)c2CS1,8.4µM*,?,16µM*,?,?,?
O=C(COc1ccccc1)NCC(O)c1ccccc1C(F)(F)F (stereo not given),.,.,.,34%,.,.
CC1=C(C#N)C(=O)NC(=O)/C1=C/c1ccc(-c2ccc(S(N)(=O)=O)cc2)o1,9.5µM*,25µM*,79µM*,4%,-17%,-22%
Cc1nn(CC(C)C)c2sc(C(=O)NCc3ccc(S(=O)(=O)N4CCOCC4)cc3)cc12,.,.,.,-1%,.,.
COc1ccc(N2CCN(C(=O)CSc3nnc(C)c(=O)[nH]3)CC2)cc1,-15%,2%,?,?,.,.
COCCN1C(=O)c2cccn2CC1CNC(=O)COc1ccc(F)cc1 (stereo not given),.,.,.,43%,.,.
CC(=O)Nc1ccc2c(c1)Cc1cc(N3C(=O)C=CC3=O)ccc1-2,3µM*,28µM*,.,-26%,8.9µM*,6.3µM*
CSc1nsc2nc(=O)c(/C=C3\C=Nc4ccccc43)c(N)n12,?,-16%,-23%,0%,.,.
C=C(C)CSC1=C(C#N)C(c2ccccc2Cl)CC(=O)N1 (stereo not given),13µM*,?,45µM*,22µM*,5µM*,8.9µM*
SMILES,PLK1 PBD inh,VDR inh,Sfp PPTase inh,ALOX12 inh,TbPYK confirm,TbPYK orthogonal
CCOc1cc(/C=N/N=C2/NC(=O)C(CC(=O)O)S2)ccc1OCc1ccc(Cl)cc1 (stereo not given),?,-16%,3%,-8%,16µM*,32µM*
CCOc1ccccc1-n1c(=S)sc2c(=O)n(-c3ccc(C)cc3)c(=S)[nH]c21,6.7µM*,?,45µM*,?,4.5µM*,6.3µM*
O=C(c1ccccc1)c1cc(Cl)ccc1N1C(=O)C=CC1=O,3µM*,25µM*,3.2µM*,7.9µM*,5µM*,10µM*
Cc1ccccc1NC(NC(=O)c1cccnc1)C(Cl)(Cl)Cl (stereo not given),-10%,-3%,-7%,-9%,.,.
COc1ccc(NC(=O)c2nc(S(=O)(=O)Cc3cccc(C)c3)ncc2Cl)c(OC)c1,-9%,-23%,4%,-7%,.,.
O=C(O)c1ccccc1SCc1cn2cc(Br)ccc2n1,-11%,-21%,-13%,-4%,.,.

# Source: PubChem (National Center for Advancing Translational Sciences (NCATS))
